Where “and” joins values, the source holds several entries; their conditions need not be identical. Equal entries are not always repeated. This is part of a sample that, as a whole, favours compounds with a hit. Of some 83,000 tested, about 20% had one in any assay.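 Single-concentration screen, 48 h exposure, 96-well plates. Endpoint: percent growth. Below 10 = active.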 Values without a mark were called inactive. Calls of active or inactive are those of the source.

Among the test systems are NCI-H226 lung; NCI-H322M lung; NCI-H460 lung; HOP-92 NSCLC; NCI-H522 lung; 786-0 renal; DU-145 prostate; K-562 leukemia; MALME-3M melanoma; MDA-MB-231 breast; RXF 393 renal; SF-268 CNS; SF-295 CNS; SF-539 CNS; UACC-257 melanoma; M14 melanoma; HOP-62 NSCLC.
Common to all, as to experiment: NCI-60 one-dose screen, 48 h (100 = growth as untreated, 0 = no growth, -100 = all killed)
For a further assay, the system named is NCI-H23 lung. The note with it: 10 µM unless noted.
Another assay relates to A549/ATCC NSCLC. Conditions: 10 µM unless noted.
A further assay has as its system COLO 205 colon. The note with it: 10 µM unless noted.

Regarding `CCN(CC)CCCC(C)N(Cc1ccccc1)CC(O)c1ccc(Cl)cc1` (stereo unspecified), the growth in the assay with NCI-H23 lung is 106% and 101%; with NCI-H226 lung (10 µM unless noted) it was 98.9% and 110%; in the assay on NCI-H322M lung (10 µM unless noted), 114% and 98%; in the assay with NCI-H460 lung (10 µM unless noted), 101% and 116%; in the assay on HOP-92 NSCLC (10 µM unless noted) it was 71.7% and 95.2%; with NCI-H522 lung (10 µM unless noted), 107% and 89.8%. Moreover, the growth with A549/ATCC NSCLC was 103% and 96.7%; with 786-0 renal (10 µM unless noted) it was 108% and 96.8%; in the assay with COLO 205 colon, 103% and 111%; with DU-145 prostate (10 µM unless noted) it was 109% and 106%; in the assay with K-562 leukemia (10 µM unless noted), 100% and 106%; in the assay with MALME-3M melanoma (10 µM unless noted) it was 103%. Also, the growth is 114% and 105% with MDA-MB-231 breast (10 µM unless noted); 101% and 106% with RXF 393 renal (10 µM unless noted); 102% and 100% in the assay with SF-268 CNS (10 µM unless noted); 103% and 96% in the assay with SF-295 CNS (10 µM unless noted); 111% and 95.9% in the assay with SF-539 CNS (10 µM unless noted); 102% and 105% in the assay with UACC-257 melanoma (10 µM unless noted). Also, in the assay on M14 melanoma (10 µM unless noted), the growth was 109% and 104%.
In the case of `CC#C[C@]1(O)CC[C@H]2[C@@H]3CCC4=CC(=O)CCC4=C3[C@@H](c3ccc4c(c3)OCO4)C[C@@]21C`, the growth was 85.2% in the assay on NCI-H226 lung (10 µM); -21.7% (active) with NCI-H226 lung (100 µM); 90% with NCI-H322M lung (10 µM); 7.01% (active) in the assay with NCI-H322M lung (100 µM); 81.3% with HOP-62 NSCLC (10 µM); -15.3% (active) in the assay with HOP-62 NSCLC (100 µM). For the same compound, the growth was 90.5% in the assay on NCI-H460 lung (10 µM); -45.9% (active) in the assay with NCI-H460 lung (100 µM); 66.1% in the assay with HOP-92 NSCLC (10 µM); -33.2% (active) in the assay on HOP-92 NSCLC (100 µM); 62.4% in the assay with NCI-H522 lung (10 µM); -37.9% (active) in the assay with NCI-H522 lung (100 µM). Besides, the growth with 786-0 renal (10 µM) was 69.5%; in the assay on 786-0 renal (100 µM), -30.5% (active); in the assay on COLO 205 colon it was 101%; with DU-145 prostate (10 µM), 101%; in the assay with DU-145 prostate (100 µM), -13.9% (active); in the assay with K-562 leukemia (10 µM), 83%. Also, the growth is 1.72% (active) with K-562 leukemia (100 µM); 97.8% in the assay on MALME-3M melanoma (10 µM); -29.8% (active) in the assay with MALME-3M melanoma (100 µM); 62.1% in the assay with MDA-MB-231 breast (10 µM); -42.9% (active) in the assay on MDA-MB-231 breast (100 µM); 69.5% in the assay with RXF 393 renal (10 µM). In addition, the growth is -50.7% (active) in the assay with RXF 393 renal (100 µM); 71.3% with SF-268 CNS (10 µM); -4.41% (active) in the assay with SF-268 CNS (100 µM); 58.5% in the assay on SF-295 CNS (10 µM); -41.1% (active) in the assay with SF-295 CNS (100 µM); 75% in the assay with SF-539 CNS (10 µM). The growth is -58.8% (active) in the assay with SF-539 CNS (100 µM); 90.1% with UACC-257 melanoma (10 µM); -38.7% (active) with UACC-257 melanoma (100 µM); 81.9% in the assay on M14 melanoma (10 µM); -53.8% (active) in the assay with M14 melanoma (100 µM).
As to `C=C1C(=O)O[C@H]2[C@H]1CC/C(COC(=O)NC1CCC(O)CC1)=C\CC[C@@]1(C)O[C@@H]21` (stereo partly specified), the growth in the assay with NCI-H23 lung is 58.3% and 50.6%; with NCI-H226 lung (10 µM unless noted), 85.5% and 95%; in the assay with NCI-H322M lung (10 µM unless noted), 105% and 98.6%; in the assay with NCI-H460 lung (10 µM unless noted), 100% and 96.7%; in the assay with HOP-92 NSCLC (10 µM unless noted), 71.6% and 54.6%; in the assay with NCI-H522 lung (10 µM unless noted), -2.94% (active) and -11.8% (active). In addition, the growth in the assay on A549/ATCC NSCLC is 91.7% and 87.8%; with 786-0 renal (10 µM unless noted) it was 103% and 99.6%; in the assay on COLO 205 colon, 44.9% and 41.7%; in the assay on DU-145 prostate (10 µM unless noted), 38.7% and 28.8%; in the assay with MALME-3M melanoma (10 µM unless noted), 72.6% and 64.5%; in the assay on MDA-MB-231 breast (10 µM unless noted) it was 60.8% and 62.4%. The growth was 54% and 53.2% in the assay with RXF 393 renal (10 µM unless noted); 93.2% and 91.5% in the assay on SF-268 CNS (10 µM unless noted); 96.6% and 95.7% in the assay on SF-295 CNS (10 µM unless noted); 71.9% and 63.2% in the assay on SF-539 CNS (10 µM unless noted); 65.6% and 69.1% in the assay with UACC-257 melanoma (10 µM unless noted); 85.4% and 71.4% in the assay with M14 melanoma (10 µM unless noted).
On to `Nc1ccc(N=Nc2ccc(S(=O)(=O)O)cc2)cc1S(=O)(=O)O`, for which the growth in the assay with NCI-H226 lung (10 µM unless noted) is 110% and 99.8%; with NCI-H322M lung (10 µM unless noted), 104% and 110%; with HOP-62 NSCLC (10 µM unless noted), 118% and 101%; with NCI-H460 lung (10 µM unless noted) it was 103% and 96.2%; in the assay on HOP-92 NSCLC (10 µM unless noted) it was 90.9% and 72%; in the assay on NCI-H522 lung (10 µM unless noted) it was 91% and 96.3%. The growth with A549/ATCC NSCLC was 95.1% and 103%; in the assay on 786-0 renal (10 µM unless noted) it was 104% and 106%; in the assay on COLO 205 colon, 125% and 119%; in the assay with DU-145 prostate (10 µM unless noted), 112% and 104%; in the assay with K-562 leukemia (10 µM unless noted), 105%; with MALME-3M melanoma (10 µM unless noted) it was 117% and 112%. Moreover, the growth in the assay on MDA-MB-231 breast (10 µM unless noted) was 88.2% and 104%; in the assay with RXF 393 renal (10 µM unless noted), 99.9% and 61.2%; in the assay on SF-268 CNS (10 µM unless noted), 95.2% and 103%; in the assay with SF-295 CNS (10 µM unless noted) it was 121% and 87.8%; in the assay with SF-539 CNS (10 µM unless noted) it was 102% and 100%; with UACC-257 melanoma (10 µM unless noted), 150%. Moreover, in the assay on M14 melanoma (10 µM unless noted), the growth is 93.8% and 117%.

Source of the values: PubChem BioAssay (NCI).
